In PubChem BioAssay (Tox21):
Records with an inconclusive call do not appear. Entries that show only a call come without a potency. Active and inactive are the calls of the source. The call rests on the fitted dose curve.

assay: qHTS assay to identify small molecule agonists of H2AX - cell viability counter screen (AID 1224847); conditions: CHO-K1 viability, CellTiter-Glo luminescence, 3 h; series mostly up to 154 µM; further: nearly all actives have a fitted effect of over 30% in size
Text: National Center for Advancing Translational Sciences [NCATS]
NIH Chemical Genomics Center [NCGC]
U.S. Environmental Protection Agency [EPA]
National Institutes of Environmental Health Sciences [NIEHS]
National Toxicology Program [NTP]
U.S. Food and Drug Administration [FDA]
HTRF phospho-H2AX (Ser139) assay (Cisbio Bioassays, US) enables the quantitative detection of the histone variant H2AX when phosphorylated on serine 139. When double-stranded DNA breaks, either by ionizing radiation or endogenous physiological processes, H2AX becomes phosphorylated at Ser139. This phospho-Ser139 serves as a sensitive biomarker for the detection of such breaks, localizing the site of DNA repair. So, HTRF phospho-H2AX Ser139 is a pertinent assay to study genome stability, the cell cycle, DNA repair, and it serves as a biomarker for cancer, and to understand aging. Wild type CHO-K1 cells were used to identify the inducers of Phospho-H2AX Ser 139 from the Tox21 compound collections. Also cytotoxicity of the Tox21 10K compound library against the CHO-K1 cell line was tested by measuring the cell viability using CellTiter-Glo assay (Promega, Madison, WI).
Tox21 Assay Protocol Summary:
The CHO-K1 cells suspended in culture medium containing 10% FBS were dispensed at 1000 cells/ 3 ul/well in 1536-well white wall/solid bottom plates (Greiner Bio-One North America, NC) using a Multidrop Combi (Thermo Fisher Scientific Inc., Waltham, MA). After the assay plates were incubated at 37C overnight, 23 nl of compounds at 15 concentrations (from 5-48 columns) or positive control (from 1 to 4 columns) were transferred to the assay plates using a Pintool station (Wako, San Diego, CA) into each well resulting in a final DMSO concentration of 0.76%. After 3hr incubation at 37C, 3 uL/well CellTiter-Glo luminescent cell viability reagent (Promega Corporation, Madison, WI) was added using a Flying Reagent Dispenser (FRD) (Aurora Discovery, CA). After incubation at room temperature for 30 min, the luminescence intensity was read using a ViewLux plate reader (PerkinElmer, Waltham, MA).
Potency means the concentration at half of the fitted maximal effect.

| Compound | Potency |
| --- | --- |
| O=C(O)C1(c2ccc3c(c2)OC[C@H](Cc2ccc(-c4ccccc4)cc2)[C@H]3O)CCCC1 | 101 µM (active) |
| CC(=O)[C@H]1CC[C@H]2[C@@H]3CC[C@H]4C[C@](C)(O)CC[C@]4(C)[C@H]3CC[C@]12C | inactive |
| BrCCCCBr | inactive |
| Clc1cc(Cl)c(Cl)c(Cl)c1 | inactive |
| ClCC(Br)CBr (stereo not given) | inactive |
| N#Cc1ccc(Cl)cc1 | inactive |
| CCCCN(N=O)C(=N)N[N+](=O)[O-] | inactive |
| Cn1sc(Cl)cc1=O | inactive |
| CCN(C)N=O | inactive |
| O=C1NCN(c2ccccc2)C12CCN(CCCOc1ccc(F)cc1)CC2 | inactive |
| c1cc2ccc3cccc4ccc(c1)c2c34 | inactive |
| CCc1ccc(C(=O)NN(C(=O)c2cc(C)cc(C)c2)C(C)(C)C)cc1 | inactive |
| c1ccc(CN2CCNCC2)cc1 | inactive |
| COc1nn(C(=O)NS(=O)(=O)c2ccccc2OC(F)(F)F)c(=O)n1C | inactive |
| Nc1ccc(N=Nc2ccc(-c3ccc(N=Nc4c(S(=O)(=O)O)cc5cc(S(=O)(=O)O)c(N=Nc6ccccc6)c(O)c5c4N)cc3)cc2)c(N)c1 | 11.5 µM (active) |
| Cc1ccc2ccccc2c1 | inactive |
| O=C(NC(=O)c1c(F)cccc1F)Nc1ccc(OC(F)(F)C(F)OC(F)(F)F)c(Cl)c1 (stereo not given) | inactive |
| CCC(Br)(CC)C(=O)NC(N)=O | inactive |
| CCCN(CC1CC1)c1c([N+](=O)[O-])cc(C(F)(F)F)cc1[N+](=O)[O-] | inactive |
| CC1CC(CC2CCC(N)C(C)C2)CCC1N (stereo not given) | inactive |

| Compound | Potency |
| --- | --- |
| C/C=C/C=O | inactive |
| ClCc1cccc(Cl)c1 | inactive |
| NS(=O)(=O)C(F)(F)C(F)(F)C(F)(F)C(F)(F)C(F)(F)C(F)(F)C(F)(F)C(F)(F)F | inactive |
| CCC(Cl)CCl (stereo not given) | inactive |
| ClC=C(Cl)Cl | inactive |
| CCC(C)(NC(=O)c1cc(Cl)c(C)c(Cl)c1)C(=O)CCl (stereo not given) | 114 µM (active) |
| CCCC(=O)Cl | inactive |
| O=S1OC[C@@H]2[C@H](CO1)[C@]1(Cl)C(Cl)=C(Cl)[C@@]2(Cl)C1(Cl)Cl (stereo not given in full) | 20.1 µM (active) |
| COC(=O)C(Cl)C(=O)OC | inactive |
| O=NN1CCCCCC1 | inactive |
| O=C(O)CC(Cl)C(=O)O (stereo not given) | inactive |
| CCOP(=O)(OCC)SCCSCC | inactive |
| O=[Se]=O | inactive |
| O=C1CN=C(c2ccccc2)c2cc(Cl)ccc2N1CC1CC1 | 94.2 µM (active) |
| ClCCCCBr | inactive |
| Cc1cc(=O)[nH]o1 | inactive |
| O=S1(=O)OC(c2cc(Br)c(O)c(Br)c2)(c2cc(Br)c(O)c(Br)c2)c2ccccc21 | 8.23 µM (active) |
| CO/N=C(/C(=O)OC)c1ccccc1COc1ccccc1C | 2.84 µM (active) |
| O=S(=O)(Cl)c1ccccc1 | inactive |
| CO/C=C(/C(=O)OC)c1ccccc1COc1cccc(C(F)(F)F)n1 | 17.9 µM (active) |
